# PubChem BioAssay (EPA / NIEHS)
# Calls of active or inactive are those of the source. The calls were made as follows: active = hit-call score of the fitted dose curve at least 0.9, where 1 is the maximum; inactive = score below 0.9.
# Read-out: Interleukin 6 Receptor (IL6R), IL6R (gene 3570)
# Assay: LTEA_HepaRG_IL6R: Life Technologies and Expression Analysis (LTEA) Assay for Interleukin 6 Receptor (IL6R) using HepaRG (AID 2283510);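 as to AC50: TaqMan qRT-PCR signal normalized to ACTB GAPDH and POLR2A housekeeping genes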
# Settings: mRNA level, 48 h; actives raise or lower the signal
# Method: LTEA_HepaRG is a cell based, multiplexed-readout assay that uses HepaRG, a human liver cell line, with measurements taken at 48 hours after chemical dosing on a 96-well plate.LTEA_HepaRG_IL6R is one of 102 assay component(s) measured in the LTEA HepaRG cell culture assay. It is a marker of Inflammation.Data from the assay component LTEA_HepaRG_IL6R was analyzed into 1 endpoint. This assay endpoint, LTEA_HepaRG_IL6R, was analyzed with bidirectional fitting relative to DMSO as the negative control and baseline of activity. Using a type of inducible reporter, measures of mRNA induction for gain or loss-of-signal activity can be used to understand regulation of transcription factor activity. To generalize the intended target to other relatable targets, this assay endpoint is annotated to the cytokine receptor intended target family, where the subfamily is JAK-STAT cytokine receptor.
# A total of 1060 chemcials from the ToxCast library were tested in eight-point concentration-response experiments. Cell culture and cytotoxicity assays were conducted at Thermo Fisher Scientific's Custom Services facility (Madison, WI). A single lot of human HepaRG cells (Thermo Fisher Scientific, Frederick, MD) was used for the cell culture experiments. 96-well format collagen type I coated plates of human HepaRG cells were prepared using established methods. Briefly, cryopreserved HepaRG cells were thawed, plated at a density of approximately 100,000 cells/well in HepaRG Thaw, Plate, and General Purpose media (HPRG770, Thermo Fisher Scientific), and incubated for 48 hours. 0.5% DMSO was selected as vehicle control to balance the requisite need of DMSO in HepaRG cultures to maintain differentiation (for example, baseline metabolism, proportions of hepatocytes vs. cholangiocytes), while enabling further hepatic receptor pathway activation (for example, PXR and CAR) in response to chemical exposure. 48 hours after plating, the culture medium was replaced with HepaRG Serum-Free Incudtion Media. Cells were exposed to each test chemical in duplicate and maintained in CO2 incubators for another 48 hours. Chemical plates were thawed to room temperature and 200x concentrations of treatment groups were prepared. 8-point conentration-reponse curves were made with the highest exposure at 100 uM, followed by half-log dilutions, all in 0.5% DMSO. Each test plate contained variouse controls, induction positive controls (1mM phenobarbital), cytotoxicity positive controls ([…] aflatoxin B1), vehicle controls (0.5% DMSO), and total lysis controls (0.5% DMSO). Cell morphology images were taken using an Essen IncuCyte FLR automated microscope, with six 96-well plates imaged in about 24 minutes. Images were captured and exported and JPEG files. Spent culture media was transfered to black-well plates for the LDH assay, and remaining media was sorted at -80 C for later use. Cells were treated with RLT buffer and frozen until shipped for gene expression analysis. Total RNA was isolated from the cell suspension in 75 uL of Buffer RLT (Qiagen, Germantown, MD 20874) by Quintiles/Expression Analysis (Durham, NC) using a custom isolation procedure. Total RNA from each plate well was transferred to a preamplification plate. Fluidigm's 96.96 Dynamic ArrayTM (Fluidigm, Amsterdam, the Netherlands) technology was used for gene expression analyses by quantitative reverse transcription polymerase chain reaction (qRT-PCR, performed by Quintiles/Expression Analysis, Durham, NC)89. Standard TaqManTM Assays (Applied Biosystems/ThermoFisher Scientific, Foster City, CA) were used to assess the expression of 93 genes selected based on their selectivity and sensitivity to important hepatic receptors known to be modulated by environmental chemicals; importance in human hepatocyte functionality; and hepatotoxicity. […]
SMILES,outcome,AC50
COC(=O)c1c(Cl)c(Cl)c(C(=O)OC)c(Cl)c1Cl,inactive,
CC(C)=CCC/C(C)=C/CO,inactive,
Cc1ccc(C)c(O)c1,inactive,
CCCCCCCCO,inactive,
CC(=O)OC[C@H]1O[C@@](COC(C)=O)(O[C@H]2O[C@H](COC(C)=O)[C@@H](OC(C)=O)[C@H](OC(C)=O)[C@H]2OC(C)=O)[C@@H](OC(C)=O)[C@@H]1OC(C)=O,inactive,
CCOC(=O)COc1ccc2c(c1)CC(NCC(O)c1cccc(Cl)c1)CC2 (stereo not given),inactive,
O=C(O)CCN(C1(C(=O)NO)CCCC1)S(=O)(=O)c1ccc(Oc2ccc(F)cc2)cc1,inactive,
CC1=CC(=O)CC(C)(C)C1,inactive,
COc1ccc2sc(C(=O)Nc3nnn[nH]3)c(OC(C)C)c2c1,inactive,
CC(C)c1cccc(C(C)C)c1N1C(=O)c2ccc(O)cc2C1=O,inactive,
COCCOCCOCCOC,inactive,
O=C(CCCCCCCCc1cccnc1)N1CCC(C=C(c2ccccc2)c2ccccc2)CC1,,89.3 µM (active)
Cc1ccc(N)cc1O,inactive,
Nc1nc2ncc(CNc3ccc(C(=O)N[C@@H](CCC(=O)O)C(=O)O)cc3)nc2c(=O)[nH]1,inactive,
Nc1ccc(Nc2ccccc2)cc1,inactive,
CNS(=O)(=O)c1cc(C(=O)N2CCC(CCN3C4CCC3CC(n3c(C)nc5ccccc53)C4)(c3cccc(F)c3)CC2)c(Cl)cc1F (stereo not given),inactive,
CCn1nc(Cc2ccccc2)cc1C1CCN(C[C@H]2C[C@H](N(C)[C@@H](C(=O)O)C(C)C)C[C@@H]2c2cccc(F)c2)CC1,inactive,
CC(=O)OCCC(C)C,inactive,
CCCC(=O)OCC,inactive,
CCOCCO,inactive,

SMILES,outcome,AC50
CC(C)CCCCCCOC(=O)c1ccc(C(=O)OCCCCCCC(C)C)c(C(=O)OCCCCCCC(C)C)c1,inactive,
NC(=O)NO,inactive,
O=C1CCC(N2C(=O)c3ccccc3C2=O)C(=O)N1 (stereo not given),inactive,
Cn1c(=O)c2c(ncn2C)n(C)c1=O,inactive,
CCc1cc(SCc2sc(-c3ccc(C(F)(F)F)cc3)nc2CN2CCN(c3ccc(OC)cc3)CC2)ccc1OCC(=O)O,,26.2 µM (active)
CC(=O)c1ccc2c(c1)[C@H](NC(=O)c1ccc(F)cc1)[C@@H](O)C(C)(C)O2,inactive,
Cc1c(-c2cccnc2)c2ccccc2n1CCCCC(=O)O,inactive,
CCOCCOCCOCCO,inactive,
O=C1OC(=O)C2C3C=CC(C3)C12 (stereo not given),inactive,
Nc1cccc(N)c1,inactive,
CC(C)CCO,inactive,
CC[C@H](C)C(=O)O[C@H]1C[C@@H](C)C=C2C=C[C@H](C)[C@H](CC[C@@H]3C[C@@H](O)CC(=O)O3)[C@H]21,inactive,
CCCCC(CC)COC(=O)CCCCCCCCC(=O)OCC(CC)CCCC (stereo not given),inactive,
COC(=O)c1ccccc1O,inactive,
O=C1CCCCCN1,inactive,
O=P(OC(CCl)CCl)(OC(CCl)CCl)OC(CCl)CCl,inactive,
CCN(C(=O)c1cc(C)cc(OC[C@H](C)Nc2ccncc2)c1)C(C)C,inactive,
CCCCC(CC)COC(=O)c1ccc(C(=O)OCC(CC)CCCC)cc1 (stereo not given),inactive,
CC(O)CN(CCN(CC(C)O)CC(C)O)CC(C)O (stereo not given),inactive,
CC[C@H]1CC[C@H](NCc2cc3c(cc2OC)[C@H]2C[C@H]2C(=O)N3C)[C@H](c2ccccc2)N1,inactive,
